Unmarked numbers belong to inactive results.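 The calls were made as follows: active = fitted curve rises past 20% activation at a concentration no higher than the top valid tested dose; inactive = activity opposite to the expected signal increase, and the rest.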

This test can be described thus: cell wall integrity pathway activation in yeast – S. cerevisiae reporter strain, C. neoformans project, dry powder, dose response (AID 743130). Particulars: S. cerevisiae Rlm1-lacZ reporter, luminescence, 4 h, active compounds read high.

`Cc1ccc(OCCn2c(=S)[nH]c3ccccc32)c(C(C)C)c1`: the maximal activation was 2.35% (at 0.135 µM) and 3.69% (at 0.26 µM).

The record behind these values is PubChem BioAssay AID743130 (Broad Institute, 2013).
